Experimental data: PubChem BioAssay
Some of the results follow. The source made the active and inactive calls.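 Rule for the calls, unless noted: active = GFP response above 150% of the DMSO level; inconclusive = fewer than 70 events counted for a yeast strain; inactive = the rest.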

What was measured:
[1] = hit retest on RPL19A-GFP reporter strain – cell-based, S. cerevisiae, flow cytometry, cherry picks, mother/daughter gates, confirmation (AID 2270;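 active = GFP response below 50% of the DMSO control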); settings: 3 h, at 10 µM, stronger effect = lower value, 100 = same GFP as DMSO wells
[2] = yeast TOR pathway reporter LAP4-GFP change – cell-based, cherry picks, flow cytometry, mother/daughter gates, confirmation (AID 2271;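 active = GFP response above 150% of the DMSO control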;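 note: ratio of sample to DMSO plate mean so 100% equals DMSO level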); settings: S. cerevisiae LAP4-GFP strain, 3 h, at 10 µM, stronger effect = higher value, 100 means same as DMSO control
[3] = TOR pathway reporter MEP2-GFP, retest of hits – S. cerevisiae, flow cytometry GFP, cherry picks, confirmation (AID 2272;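 active = GFP response above 150% of the DMSO control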;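 note: ratio of well signal to plate DMSO mean so 100% equals DMSO level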); settings: S. cerevisiae MEP2-GFP strain, 3 h, at 10 µM, stronger effect = higher value
[4] = yeast AGP1-GFP fluorescence change, single-dose – cell-based, flow cytometry, S. cerevisiae, cherry picks, confirmation (AID 2273);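 note: median GFP channel fluorescence over the whole cell population gate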; settings: S. cerevisiae AGP1-GFP strain, 3 h, at 10 µM
[5] = TOR pathway CIT2 reporter hit retest – S. cerevisiae, GFP fusion, cherry picks, mother/daughter gates, confirmation (AID 2274); settings: S. cerevisiae CIT2-GFP strain, flow cytometry, 3 h, at 10 µM, stronger effect = higher value
[6] = green-channel fluorescence artefact in S. cerevisiae – s288c strain, artefact control for yeast TOR pathway GFP screen, dose response (AID 2757;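 active = fluorescence span over the dose series, or activity score, above about 33, limit read from the data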;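 note: thousands of bead-calibrated equivalent soluble fluorophore molecules from median cell fluorescence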); settings: 520 nm autofluorescence, flow cytometry, 3 h, at 33 µM, stronger effect = higher value, zero means same as solvent-only cells
[7] = measured here: daughter cell gate
[8] = measured here: mother cell gate
[9] = measured here: daughter cell gate response
[10] = measured here: mother cell gate response

SMILES	GFP response vs DMSO [1]	GFP response vs DMSO [1, 7]	GFP response vs DMSO [1, 8]	GFP response relative to DMSO [2]	GFP response relative to DMSO [2, 9]	GFP response relative to DMSO [2, 10]	GFP response vs DMSO [3]	GFP response, % of DMSO [4]	GFP response, % of DMSO [5]	GFP response, % of DMSO [5, 7]	GFP response, % of DMSO [5, 8]	fluorescence change (kMESF span) [6]
Cn1ncc(S(=O)(=O)Cc2ccccc2)c(Cl)c1=O	94.2% (inactive)	90.6%	87.7%	316% (active)	160%	319%	100% (inactive)	79.1% (inactive)	92.6% (inactive)	101%	84.3%	–
O=C(/C=C/Sc1ncn[nH]1)c1ccc(Cl)cc1	106% (inactive)	106%	99.8%	213% (active)	198%	214%	114% (inactive)	89.5% (inactive)	110% (inactive)	108%	104%	2.12 (inactive)
CCCc1cc(NCc2ccccn2)n2nc(C)c(-c3ccccc3)c2n1	108% (inactive)	88%	91.2%	172% (active)	–	148%	143% (inactive)	107% (inactive)	92.6% (inactive)	81.7%	77.3%	–
Oc1c(CN2CCN(c3ccc(F)cc3)CC2)cc(Cl)c2cccnc12	101% (inactive)	102%	94.3%	264% (active)	253%	245%	187% (active)	104% (inactive)	141% (inactive)	159%	125%	0.21 (inactive)
O=c1[nH]c(-c2ccccn2)nc(C(F)(F)F)c1Br	110% (inactive)	102%	101%	247% (active)	–	219%	118% (inactive)	91.2% (inactive)	112% (inactive)	106%	103%	–
CC(C)(C)C(=O)NC(=S)NNC(=O)c1ccc(-c2ccccc2)cc1	116% (inactive)	84.5%	104%	228% (active)	–	209%	141% (inactive)	129% (inactive)	132% (inactive)	99.3%	113%	–
CS(=O)(=O)N1N=C(c2ccco2)CC1c1ccc(Br)cc1 (stereo unspecified)	98.4% (inactive)	98.1%	99.2%	103% (inactive)	104%	103%	100% (inactive)	96.8% (inactive)	103% (inactive)	103%	101%	–
C/C(=N\Nc1ncnc2sc(C)c(C)c12)c1ccccn1	194% (inactive)	112%	175%	434% (active)	–	395%	967% (active)	107% (inactive)	449% (active)	118%	921%	–
Cc1cc(C)nc(S/C=C/C(=O)c2ccccc2)n1	100% (inactive)	101%	98%	169% (active)	151%	191%	121% (inactive)	107% (inactive)	92.2% (inactive)	98.4%	83.8%	1.02 (inactive)
CN(C)CCCNc1cc(C(C)(C)C)nc2c(-c3ccc(Cl)cc3)cnn12	93.6% (inactive)	89%	94.2%	116% (inactive)	107%	118%	114% (inactive)	107% (inactive)	93.1% (inactive)	94%	92.6%	–
COc1ccc(C(=O)NC(=S)NNC(=O)CCc2ccccc2)cc1	106% (inactive)	104%	106%	188% (active)	173%	189%	116% (inactive)	87.7% (inactive)	101% (inactive)	104%	93.3%	0.3 (inactive)
CCCc1[nH]nc2c1C(c1ccccc1OC)C(C#N)=C(N)O2 (stereo unspecified)	98% (inactive)	94.4%	94.3%	116% (inactive)	–	100%	120% (inactive)	102% (inactive)	115% (inactive)	121%	112%	–
O=C1C=CC(=O)N1c1cccc(-c2ccccc2)c1	70.2% (inactive)	84.3%	59.1%	220% (active)	–	191%	109% (inactive)	104% (inactive)	86.1% (inactive)	93.2%	70.8%	–
